Assay [1] concerns the target Glucocorticoid receptor (Homo sapiens) (UniProt P04150). Description: GR-EFC Redistribution (AID 451; calls by dose curve; also: potency is read from the fitted curve at half-maximal effect). The settings on record: CHO-K1 GR-EFC translocation, beta-gal luminescence, 2 h. The essentials: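 Translocation of GR-ED fusion to nuclear EA restores b-gal, read by luminescence after 1 h room-temperature detection. Engineered CHO-K1 biosensor cells, 1,000/well, exposed 2 h at 37 C to titrations up to 46 uM final.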

The target of assay [2] is Cytochrome P450 3A4 (Homo sapiens) (UniProt P08684). Description: qHTS Assay for Activators of Cytochrome P450 3A4 (AID 885). Also: nearly all actives have a fitted effect of over 65% in size. The essentials: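 Steps: enzyme/substrate mix dispensed; compound added, 10 min RT; NADPH regeneration solution added, 60 min RT; luciferin detection buffer stops reaction; 20 min later luminescence measured.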
Chain of Cytochrome P450 3A4 (Homo sapiens) (P08684 whole entry, looked up): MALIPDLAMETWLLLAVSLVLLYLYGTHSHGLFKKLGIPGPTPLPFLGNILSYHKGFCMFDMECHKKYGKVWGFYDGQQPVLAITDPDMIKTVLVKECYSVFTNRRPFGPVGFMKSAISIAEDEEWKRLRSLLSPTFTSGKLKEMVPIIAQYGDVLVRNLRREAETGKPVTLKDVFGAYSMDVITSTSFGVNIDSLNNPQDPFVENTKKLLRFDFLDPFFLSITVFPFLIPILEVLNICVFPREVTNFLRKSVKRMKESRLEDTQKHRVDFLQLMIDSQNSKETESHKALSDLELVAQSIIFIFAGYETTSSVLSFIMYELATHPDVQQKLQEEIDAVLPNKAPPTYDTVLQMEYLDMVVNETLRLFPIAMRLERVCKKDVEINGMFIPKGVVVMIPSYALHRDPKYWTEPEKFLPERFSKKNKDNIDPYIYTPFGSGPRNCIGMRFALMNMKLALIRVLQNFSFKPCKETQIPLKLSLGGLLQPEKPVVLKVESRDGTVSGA
(In general: Quantitative high-throughput screening tests each substance at several concentrations.)

Assay [3] deals with Ubiquitin carboxyl-terminal hydrolase 1 (Homo sapiens) (UniProt O94782). Description: Inhibitors of USP1/UAF1: Pilot qHTS (AID 504865).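 Also: rhodamine fluorescence freed from ubiquitin-rhodamine substrate followed over time; top concentration of the series differs between compounds; % is scaled to controls: 0 for no effect and ±100 for the full control effect; nearly all actives have a fitted effect of over 35% in size.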 The essentials: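 Deubiquitinase activity followed as kinetic rhodamine fluorescence release from 150 nM Ub-Rho. 1 nM USP1/UAF1 with compound, after 15 min room-temperature preincubation, in HEPES pH 7.8 buffer containing TCEP, EDTA, BSA and Tween-20.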
Chain of Ubiquitin carboxyl-terminal hydrolase 1 (Homo sapiens) (O94782 whole entry, looked up): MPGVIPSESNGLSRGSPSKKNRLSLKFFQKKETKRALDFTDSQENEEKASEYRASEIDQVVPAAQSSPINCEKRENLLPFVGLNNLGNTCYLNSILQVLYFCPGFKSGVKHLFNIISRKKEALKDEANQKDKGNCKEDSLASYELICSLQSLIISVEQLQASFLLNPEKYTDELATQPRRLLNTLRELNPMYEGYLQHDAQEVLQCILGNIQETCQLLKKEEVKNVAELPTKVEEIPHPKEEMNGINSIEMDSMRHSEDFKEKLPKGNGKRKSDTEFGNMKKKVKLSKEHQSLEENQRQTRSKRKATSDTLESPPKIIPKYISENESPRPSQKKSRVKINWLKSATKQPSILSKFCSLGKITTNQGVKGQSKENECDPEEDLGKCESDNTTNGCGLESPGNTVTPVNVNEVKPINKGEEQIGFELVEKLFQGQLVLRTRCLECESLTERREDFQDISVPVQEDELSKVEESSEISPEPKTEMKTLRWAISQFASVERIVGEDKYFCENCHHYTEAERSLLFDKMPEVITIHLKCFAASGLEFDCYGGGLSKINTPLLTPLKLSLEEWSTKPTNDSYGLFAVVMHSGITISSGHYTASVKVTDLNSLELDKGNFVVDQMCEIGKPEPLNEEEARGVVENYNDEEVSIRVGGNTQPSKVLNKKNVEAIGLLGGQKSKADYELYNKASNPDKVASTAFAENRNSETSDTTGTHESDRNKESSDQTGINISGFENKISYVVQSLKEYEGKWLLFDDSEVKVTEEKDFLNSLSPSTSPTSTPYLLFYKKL

Assay [4] concerns the target DNA dC->dU-editing enzyme APOBEC-3G (Homo sapiens) (UniProt Q9HC16). Description: qHTS for inhibitors of Vif-A3G interactions: Validation (AID 588379). Also: 0% is about no effect. The essentials:
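HeLa cells stably expressing Vif and A3G-eYFP, 700 cells/well, incubated overnight at 37 deg C, then exposed to compound overnight at 37 deg C. Inhibition of Vif-mediated degradation read as increased yellow fluorescence (Ex 488/Em 500-530) by laser-scanning cytometry.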

Assay [5] concerns Zika virus NS2B-NS3 protease. Description: Primary screen GU AMC qHTS for Zika virus inhibitors (AID 1347154).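 Also: 0% = no-inhibitor control and -100% = no-enzyme control; nearly all actives have a fitted effect of over 70% in size.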 The essentials: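 Fluorogenic AMC-substrate cleavage by noncovalent NS2B-NS3 protease complex (25 nM, pH 8.0 Tris buffer with Tween 20) followed for 15 minutes at room temperature (~20% conversion). Percent inhibition from ex340/em450 signal change, fitted by 4-parameter Hill equation.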

A short description of assay [6]: Primary qHTS for small molecule stabilizers of the endoplasmic reticulum resident proteome: Secreted ER Calcium Modulated Protein (SERCaMP) assay (AID 1508630). Also: % is scaled to controls: 0 for no effect and ±100 for the full control effect. The essentials:
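GLuc-SERCaMP-expressing SH-SY5Y cells, pretreated 16 h with compound, are challenged with thapsigargin to empty ER calcium stores; after 4 h, coelenterazine is added directly to the medium and luminescence is imaged.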

Assay [7] deals with Glucocorticoid receptor (Homo sapiens) (UniProt P04150). Description: GR-GFP Redistribution (AID 450;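 active = compounds whose dose series gives a full or clear partial fitted curve of increased nuclear translocation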; also: potency is read from the fitted curve at half-maximal effect). The settings on record: U2OS GR-GFP nuclear translocation, laser cytometry, 2 h.
Chain of Glucocorticoid receptor (Homo sapiens) (P04150 whole entry, looked up, the tested form may be a part): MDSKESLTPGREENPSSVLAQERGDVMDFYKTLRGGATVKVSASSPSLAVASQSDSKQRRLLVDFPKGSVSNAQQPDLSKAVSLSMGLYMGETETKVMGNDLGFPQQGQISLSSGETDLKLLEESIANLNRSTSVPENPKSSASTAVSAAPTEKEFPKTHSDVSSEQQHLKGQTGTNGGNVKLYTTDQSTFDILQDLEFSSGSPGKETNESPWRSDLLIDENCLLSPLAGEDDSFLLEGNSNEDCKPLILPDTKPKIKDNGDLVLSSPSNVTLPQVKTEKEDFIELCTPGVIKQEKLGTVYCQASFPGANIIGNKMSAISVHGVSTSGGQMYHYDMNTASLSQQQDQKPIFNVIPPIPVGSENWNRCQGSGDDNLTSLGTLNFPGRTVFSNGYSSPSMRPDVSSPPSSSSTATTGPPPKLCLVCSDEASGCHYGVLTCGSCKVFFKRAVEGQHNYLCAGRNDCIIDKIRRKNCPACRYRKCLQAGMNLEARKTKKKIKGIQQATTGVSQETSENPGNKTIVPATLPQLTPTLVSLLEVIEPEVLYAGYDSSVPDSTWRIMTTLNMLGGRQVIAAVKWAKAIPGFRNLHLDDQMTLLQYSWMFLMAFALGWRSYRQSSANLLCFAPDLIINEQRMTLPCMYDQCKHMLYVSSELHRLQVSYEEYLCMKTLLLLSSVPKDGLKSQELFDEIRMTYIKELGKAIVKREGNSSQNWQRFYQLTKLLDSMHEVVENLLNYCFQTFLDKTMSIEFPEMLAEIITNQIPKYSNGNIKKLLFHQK
Assay [8] concerns the target Mitogen-activated protein kinase 10 (Mus musculus) (UniProt Q61831). Description: JNK3 AlphaScreen Assay (AID 530; active = well fitted curve in either direction with a large enough effect, not every such curve was filed as active;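 also: kinase came from lysate of stimulated human HepG2 cells; signal reports phosphorylation of biotinylated GST-cJun 1-79 at Ser73 with 10 µM ATP; % is scaled to controls: 0 for no effect and ±100 for the full control effect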). The essentials: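 Room-temperature AlphaScreen kinase assay; pre-activated HepG2 lysate as JNK3 source, biotin-GST-cJun(1-79) substrate, 10 uM ATP, compound 15 min preincubation.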
A general note: Alpha assays give light when donor and acceptor beads are brought close together.

Assay [9] addresses 3',5'-cyclic-AMP phosphodiesterase 4B (Homo sapiens) (UniProt Q07343). Description: qHTS Assay for Inhibitors of PDE-IV (AID 607; active = well fitted activation curve with a large enough effect in the main read-out, with a control signal flat, not every such curve was filed as active; also: potency is read from the fitted curve at half-maximal effect). The essentials:
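The readout is membrane depolarisation from a cAMP-sensing CNG channel, detected with a potential dye at ex 535/em 590. Cells were HEK293-derived (endogenous PDE-IV) at 1000 cells/well, titrated up to 22.9 uM final.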

Assay [10] can be described thus: AP1 Signaling Pathway (AID 357; active = well fitted curve in either direction with a large enough effect, not every such curve was filed as active;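 also: ME-180 reporter cells stimulated with EGF at its EC50 level; % is scaled to controls: 0 for no effect and ±100 for the full control effect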). To be noted: ME-180 AP-1-bla reporter, EGF-induced, beta-lactamase ratio, 5 h; at 38 µM (top of the series). The essentials:
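Modulation of EGF-driven AP-1 transcription was assessed with a beta-lactamase reporter in ME-180 cells. Compound and EC50 EGF were co-incubated 5 hours at 37 °C before 2.5-hour CCF4 loading at room temperature and dual-emission reading.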

Assay [11] has as its target Cytochrome P450 1A2 (Homo sapiens) (UniProt P05177). Description: p450-cyp1a2 (AID 410; calls by dose curve;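 also: -100% = full effect of reference inhibitor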). The essentials:
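Inhibition was calculated relative to 57 uM furafylline (full inhibition). The reaction used human CYP1A2 at 20nM with Luciferin-ME at its Km, 100uM, driven by an NADPH-regenerating system for 60 min at room temperature.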

The nature of assay [12]: NFAT Signaling Pathway (AID 444; active = well fitted curve in either direction with a large enough effect, not every such curve was filed as active;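 also: carbachol stimulus at about its EC50 of 1 µM final; % is scaled to controls: 0 for no effect and ±100 for the full control effect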). To be noted: Jurkat NFAT-bla M1, carbachol, beta-lactamase ratio, 5 h; at 38 µM (top of the series). The essentials: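 Read-out: CCF4 FRET ratio (460 nm/530 nm) after 1 h RT dye loading, used for %activity and AC50 from titration series. Cells: Jurkat NFAT-β-lactamase/M1 line, treated with compound plus 1 uM carbachol for 5 h, 37 °C.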

A short description of assay [13]: Stat Signaling Pathway (AID 446; active = well fitted curve in either direction with a large enough effect, not every such curve was filed as active). To be noted: ME-180 SIE beta-lactamase reporter, IL-6 stimulated, 5 h; at 38 µM (top of the series). The essentials:
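Screening format detects activators and inhibitors alike: ME-180 SIE-bla cells stimulated at 40 pM IL-6 for 5 hrs with compound, then dual-emission beta-lactamase read at 405 nm excitation.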

Assay [14] addresses Cytochrome P450 2C9 (Homo sapiens) (UniProt P11712). Description: qHTS Assay for Inhibitors and Substrates of Cytochrome P450 2C9 (AID 883). Also: % is scaled to controls: 0 for no effect and ±100 for the full control effect; nearly all actives have a fitted effect of over 60% in size. The essentials:
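Luminescent read-out of deoxyluciferin hydroxylation, normalized to 57uM sulphaphenazole (AC100). Reaction: 10nM enzyme, 100uM Luciferin-H (equal to KM), 25mM KPO4, 10 min compound preincubation, then 60 min with NADPH regeneration, both at 37C.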

Assay [15] deals with Cytochrome P450 2D6 (Homo sapiens) (UniProt P10635). Description: qHTS Assay for Inhibitors and Substrates of Cytochrome P450 2D6 (AID 891). Also: potency is read from the fitted curve at half-maximal effect; nearly all actives have a fitted effect of over 60% in size. The essentials:
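Human CYP2D6 (5 nM) with 30 uM Luciferin-ME EGE (at Km) in 100 mM KPO4, compound preincubated 10 min, then NADPH regeneration system for 60 min at room temperature. Luciferin read by luminescence; normalized to 1.43 uM quinidine.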

Assay [16] addresses Muscarinic acetylcholine receptor M1 (Rattus norvegicus) (UniProt P08482). Description: qHTS Assay for Antagonists of Acetylcholine Muscarinic M1 Receptor: Measurement of IP-One Response (AID 944). Also: nearly all actives have a fitted effect of over 75% in size. The essentials:
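Steps: plate transfected CHO-M1 cells overnight; add test compound, 10 min; add carbachol (200 nM, EC80) in stimulation buffer with LiCl; incubate 30 min; add labelled IP1 tracer and anti-IP1 antibody in lysis buffer; read HTRF after 10 min.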

The target in assay [17] is Pyruvate kinase (Leishmania mexicana) (UniProt Q27686). Description: qHTS Validation Assay for Inhibitors of Leishmania Mexicana Pyruvate Kinase (AID 945).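 Also: 0% = DMSO only neutral control wells.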 The essentials: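 The enzyme is a highly purified E451W mutant of LmPYK used at 0.2 nM. It converts 0.5 mM PEP and 0.1 mM ADP over 1 h at room temperature; product ATP is quantified by luciferase luminescence relative to DMSO controls.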
Chain of Pyruvate kinase (Leishmania mexicana) (Q27686 2-499 E452W): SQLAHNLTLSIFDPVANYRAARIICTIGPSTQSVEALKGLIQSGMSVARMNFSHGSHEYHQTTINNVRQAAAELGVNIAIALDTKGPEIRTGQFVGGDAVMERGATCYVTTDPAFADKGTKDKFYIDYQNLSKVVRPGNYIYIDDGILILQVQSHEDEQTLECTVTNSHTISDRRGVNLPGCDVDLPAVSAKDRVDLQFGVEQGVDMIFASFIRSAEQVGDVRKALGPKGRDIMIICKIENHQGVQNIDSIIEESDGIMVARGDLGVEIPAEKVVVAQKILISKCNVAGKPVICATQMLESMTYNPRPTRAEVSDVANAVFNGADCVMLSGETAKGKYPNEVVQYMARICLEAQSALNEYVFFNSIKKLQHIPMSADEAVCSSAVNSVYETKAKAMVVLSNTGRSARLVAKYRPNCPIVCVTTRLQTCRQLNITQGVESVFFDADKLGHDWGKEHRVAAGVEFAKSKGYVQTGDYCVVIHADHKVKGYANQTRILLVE

Assay [18] concerns the target Pyruvate kinase PKM (Homo sapiens) (UniProt P14618). Description: qHTS Assay for Activators of Human Muscle Pyruvate Kinase (AID 954; active = well fitted curve in the direction sought with a large enough effect, not every such curve was filed as active;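 also: 0% = uninhibited enzyme and -100% = no enzyme or full thiadiazolimine inhibition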). The essentials: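 Reaction: 0.1 nM purified PKM2 with 0.5 mM phosphoenolpyruvate and 0.1 mM ADP, room temperature, 1 h. Readout: luciferase-based ATP luminescence after stop reagent. Activators judged against a 0.3 nM enzyme column.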

The target of assay [19] is Alpha-galactosidase A (Homo sapiens) (UniProt P06280). Description: Counterscreen for Glucocerebrosidase Inhibitors: qHTS Assay for Human alpha-Galactosidase at pH 4.5 (AID 992). Also: 0% is about no effect. The essentials: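 Concentration-response curves (0.7 nM to 77 uM final) were modeled with the Hill equation to give AC50. Reactions: 2 nM enzyme, 80 uM fluorogenic alpha-galactoside, pH 4.5 citric acid buffer, 20 min, room temperature.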
(The purpose of a counterscreen is to sort out artefacts and off-target activity.)

For assay [20], the target named is alpha-glucosidase (Oryza sativa, rice) (UniProt Q653V4). Description: Counterscreen for Glucocerebrosidase Inhibitors: qHTS Assay for Rice alpha-Glucosidase at pH 5.0 (AID 997).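 Also: 0% = full activity with enzyme and -100% = basal without enzyme.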 The essentials: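 Rice alpha-glucosidase (4 nM final) with 400 uM 4-methylumbelliferyl-alpha-D-glucopyranoside in citrate buffer pH 5.0, 20 min at room temperature, stopped at pH 10; fluorescence 365/440 nm, compounds 0.7 nM–77 uM, AC50 from Hill fits.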

Assay [21] in a line: qHTS Assay for Lipid Storage Modulators (AID 1519; calls by dose curve). The settings on record: Drosophila S3 cells, BODIPY lipid droplet/cell ratio, laser cytometry, cells loaded with oleic acid. The essentials: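 Cells seeded at 5,000 per well were treated with compounds over a concentration series and loaded with oleic acid (400 uM, as added). Lipid droplet fluorescence (488 nm excitation, 500-530 nm channel) was read by laser-scanning cytometry and normalized to 20 uM Triacsin C.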

Structures are written as SMILES. Inconclusive results are not listed. Active and inactive are the calls of the source. Unless noted, calls follow the shape of the dose curve; as a rule, active = well fitted curve in the direction sought with a large enough effect; inconclusive = small, poorly fitted or top-dose-only effect, or another doubt; inactive = no such curve, though single readings can be large; an effect the other way counts as inactive or inconclusive.

Chain of DNA dC->dU-editing enzyme APOBEC-3G (Homo sapiens) (Q9HC16 whole entry, looked up): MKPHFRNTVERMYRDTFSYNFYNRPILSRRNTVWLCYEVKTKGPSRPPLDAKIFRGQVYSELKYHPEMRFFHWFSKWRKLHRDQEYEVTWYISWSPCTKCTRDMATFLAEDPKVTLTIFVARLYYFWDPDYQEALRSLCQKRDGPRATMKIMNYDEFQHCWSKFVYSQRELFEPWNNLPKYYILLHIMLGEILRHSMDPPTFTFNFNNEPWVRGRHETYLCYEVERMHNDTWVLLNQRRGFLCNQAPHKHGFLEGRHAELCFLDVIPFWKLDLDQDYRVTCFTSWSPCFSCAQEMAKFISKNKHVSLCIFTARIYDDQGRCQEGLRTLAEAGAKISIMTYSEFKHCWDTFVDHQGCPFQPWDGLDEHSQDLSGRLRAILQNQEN
Chain of 3',5'-cyclic-AMP phosphodiesterase 4B (Homo sapiens) (Q07343 whole entry, looked up): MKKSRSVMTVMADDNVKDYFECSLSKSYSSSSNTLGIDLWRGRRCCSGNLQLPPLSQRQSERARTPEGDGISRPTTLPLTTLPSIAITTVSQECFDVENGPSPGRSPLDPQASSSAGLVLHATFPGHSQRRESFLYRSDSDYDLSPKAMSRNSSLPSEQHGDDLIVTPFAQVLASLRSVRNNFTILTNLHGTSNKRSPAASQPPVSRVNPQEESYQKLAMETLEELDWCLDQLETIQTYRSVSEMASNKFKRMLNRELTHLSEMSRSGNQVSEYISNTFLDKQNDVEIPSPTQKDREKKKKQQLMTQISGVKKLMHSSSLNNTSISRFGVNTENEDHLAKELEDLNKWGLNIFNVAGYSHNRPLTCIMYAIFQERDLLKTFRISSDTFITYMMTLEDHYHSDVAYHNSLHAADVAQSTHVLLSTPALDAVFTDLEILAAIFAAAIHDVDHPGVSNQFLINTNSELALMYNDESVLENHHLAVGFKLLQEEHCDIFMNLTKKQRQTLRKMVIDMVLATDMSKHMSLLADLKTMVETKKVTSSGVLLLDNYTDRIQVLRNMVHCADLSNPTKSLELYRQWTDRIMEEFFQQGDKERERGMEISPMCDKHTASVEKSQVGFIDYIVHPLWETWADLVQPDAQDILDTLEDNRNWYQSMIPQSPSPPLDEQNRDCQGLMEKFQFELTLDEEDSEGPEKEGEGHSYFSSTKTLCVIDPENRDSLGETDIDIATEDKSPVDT
Chain of Cytochrome P450 2D6 (Homo sapiens) (P10635 whole entry, looked up): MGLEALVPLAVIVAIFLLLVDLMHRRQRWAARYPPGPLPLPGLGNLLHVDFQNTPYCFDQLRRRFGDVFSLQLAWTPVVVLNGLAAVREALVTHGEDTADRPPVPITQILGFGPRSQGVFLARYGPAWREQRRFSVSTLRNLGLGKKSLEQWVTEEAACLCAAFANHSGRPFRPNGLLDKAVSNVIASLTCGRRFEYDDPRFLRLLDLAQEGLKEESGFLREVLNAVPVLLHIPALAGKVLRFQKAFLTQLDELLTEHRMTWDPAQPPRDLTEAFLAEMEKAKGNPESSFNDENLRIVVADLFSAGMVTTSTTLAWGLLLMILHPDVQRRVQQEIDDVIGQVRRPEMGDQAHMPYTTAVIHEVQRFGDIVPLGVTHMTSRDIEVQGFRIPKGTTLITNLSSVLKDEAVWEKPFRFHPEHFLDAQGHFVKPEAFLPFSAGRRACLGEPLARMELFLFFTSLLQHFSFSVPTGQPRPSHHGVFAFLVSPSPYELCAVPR
Chain of Cytochrome P450 1A2 (Homo sapiens) (P05177 whole entry, looked up): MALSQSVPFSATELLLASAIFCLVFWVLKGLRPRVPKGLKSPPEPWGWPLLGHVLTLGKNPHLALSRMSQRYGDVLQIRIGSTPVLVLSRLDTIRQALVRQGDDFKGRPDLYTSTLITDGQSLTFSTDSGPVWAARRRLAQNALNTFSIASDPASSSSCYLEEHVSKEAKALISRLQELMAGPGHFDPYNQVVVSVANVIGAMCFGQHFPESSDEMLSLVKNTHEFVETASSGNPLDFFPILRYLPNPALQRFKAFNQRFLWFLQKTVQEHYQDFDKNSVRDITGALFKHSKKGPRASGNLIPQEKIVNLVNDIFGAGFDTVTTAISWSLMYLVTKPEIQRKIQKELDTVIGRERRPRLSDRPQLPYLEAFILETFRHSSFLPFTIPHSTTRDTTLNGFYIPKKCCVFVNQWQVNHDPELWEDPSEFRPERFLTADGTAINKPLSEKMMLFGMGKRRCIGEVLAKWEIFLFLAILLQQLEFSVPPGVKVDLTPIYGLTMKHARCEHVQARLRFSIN

For the compound `O=[N+]([O-])c1ccc2cn[nH]c2c1`, the Potency in assay [1] was > 46 µM (inactive). In addition, the Potency result in [2], in assay [3], in [4], in assay [5] and in [6] was “inactive” throughout.
Consider `c1ccc(N2CCN(Cc3nc4ccccc4[nH]3)CC2)nc1`, for which the Potency entry in assay [2], in assay [5] and in assay [6] was “inactive” throughout.
With `CCCn1c(=O)c2[nH]c(-c3ccccc3)nc2n(CCC)c1=O`, the Potency is > 46 µM (inactive) in assay [7] and 0.379 µM (active) in [9]. In addition, the Potency entry in assay [8], in assay [2], in assay [3], in [4], in assay [5] and in assay [6] was “inactive” in each case.
Take `O=C(Nc1ccccc1)[C@@]12C[C@@H]1/C(=N/O)c1ccccc1O2`: the Potency in [7] and in assay [1] was > 46 µM (inactive) in each case. Also, the Potency result in assay [9], in [4], in assay [5] and in assay [6] was “inactive” throughout.
On to `CO[C@]1(C2=NCCN2)COc2ccccc2O1`, for which the values for the activity change, negative = inhibition in [10], in assay [12] and in assay [21] (at 57.5 µM (top of the series)) were -14% (inactive), -11% (inactive) and 1.12% (inactive), respectively. Moreover, the Potency result in assay [11], in assay [8], in [9], in assay [14], in assay [16] and in assay [17] was “inactive” throughout. Also, the Potency result in [4] and in assay [5] was “inactive” each time. The activity, negative = inhibition in assay [13] is 13.6% (inactive). The Potency in assay [7] was > 46 µM (inactive); in assay [1] it was > 46 µM (inactive); in [15], 0.794 µM (active). For the same compound, the compound was classed as inactive in [18], in [19] and in assay [20]. Also, the max response in assay [21] (measured here: cell count channel max response) amounted to 8.44%; in assay [21] (measured here: lipid channel max response) it was 10.7%.

For the origin of these results see PubChem BioAssay (NCATS).
